The values below come from the supplement of paper PMC8728848.

Assay in all cases: glycan array binding signal (z-score within array); higher = stronger binding
What all share (details): glycan notation: IUPAC condensed, linker removed

Test [1] deals with Fuc(a1-2)Gal(b1-3)GalNAc(b1-3)Gal(a1-4)Gal(b1-4)Glc. Put shortly:
(§1)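 Arrays were curated from the Consortium for Functional Glycomics database, 3228 in total, and kept only where the protein sequence was available. Binding is expressed as a within-array Z-score. This score was averaged across arrays of the same protein sequence at different concentrations or buffers and across linkers, and negative values can be read as non-binding.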

The target in test [2] is Fuc(a1-2)Gal(b1-4)GlcNAc(b1-2)Man(a1-3)[Fuc(a1-2)Gal(b1-4)GlcNAc(b1-2)Man(a1-6)]Man(b1-4)GlcNAc(b1-4)GlcNAc. The method in brief:
as §1

In test [3] the target is Fuc(a1-2)Gal(b1-4)GlcNAc(b1-3)Gal(b1-4)GlcNAc(b1-2)Man(a1-3)[Fuc(a1-2)Gal(b1-4)GlcNAc(b1-3)Gal(b1-4)GlcNAc(b1-2)Man(a1-6)]Man(b1-4)GlcNAc(b1-4)GlcNAc. Put shortly: as §1
In test [4] the target is Fuc(a1-2)Gal6S(b1-3)GlcNAc6S. Put shortly: as §1
The next test has as its target Fuc(a1-2)[Gal(a1-3)]Gal. Put shortly:
as §1

Test [5] concerns the target Fuc(a1-2)[Gal(a1-3)]Gal(b1-4)GlcNAc(b1-6)GalNAc. Put shortly:
as §1

For test [6], the target named is Fuc(a1-2)[GalNAc(a1-3)]Gal(b1-4)GlcNAc(b1-2)Man. The method in brief:
as §1

Test [7] has as its target Fuc(a1-2)[GalNAc(a1-3)]Gal(b1-4)GlcNAc(b1-3)Gal(b1-4)GlcNAc(b1-3)Gal(b1-4)GlcNAc. Put shortly: as §1
For test [8], the target named is Fuc(a1-3)[Gal(b1-4)]GlcNAc(b1-2)Man(a1-3)[Fuc(a1-3)[Gal(b1-4)]GlcNAc(b1-2)Man(a1-6)]Man(b1-4)GlcNAc(b1-4)[Fuc(a1-6)]GlcNAc. The method in brief:
as §1

The next test has as its target Gal(a1-3)Gal. The method in brief: as §1
Test [9] has as its target Gal(a1-3)Gal(b1-4)GlcNAc(b1-3)GalNAc. The method in brief:
as §1

Test [10] deals with Gal(a1-4)Gal(b1-4)GlcNAc(b1-2)Man(a1-3)[Gal(a1-4)Gal(b1-4)GlcNAc(b1-2)Man(a1-6)]Man(b1-4)GlcNAc(b1-4)GlcNAc. Put shortly: as §1
The target of another test is Gal(b1-2)Gal. The method in brief:
as §1

The target of another test is Gal(b1-3)GalNAc(b1-3)Gal. The method in brief: as §1
In test [11] the target is Gal(b1-3)GalNAc(b1-4)[Neu5Ac(a2-3)]Gal(b1-4)Glc. Put shortly:
as §1

The next test has as its target Gal(b1-4)GlcNAc(b1-2)Man. The method in brief:
as §1

Test [12] deals with Gal(b1-4)GlcNAc(b1-2)[Gal(b1-4)GlcNAc(b1-4)]Man(a1-3)[Gal(b1-4)GlcNAc(b1-2)Man(a1-6)]Man(b1-4)GlcNAc(b1-4)GlcNAc. Put shortly: as §1
For test [13], the target named is Gal(b1-4)GlcNAc(b1-3)Gal(b1-4)GlcNAc. The method in brief: as §1
The target in test [14] is Gal(b1-4)GlcNAc(b1-3)Gal(b1-4)GlcNAc(b1-3)Gal(b1-4)GlcNAc(b1-3)Gal(b1-4)GlcNAc(b1-3)Gal(b1-4)GlcNAc(b1-2)Man(a1-3)[Gal(b1-4)GlcNAc(b1-3)Gal(b1-4)GlcNAc(b1-3)Gal(b1-4)GlcNAc(b1-3)Gal(b1-4)GlcNAc(b1-3)Gal(b1-4)GlcNAc(b1-2)Man(a1-6)]Man(b1-4)GlcNAc(b1-4)GlcNAc. The method in brief:
as §1

The target in test [15] is Gal(b1-4)GlcNAc(b1-3)Gal(b1-4)GlcNAc(b1-3)Gal(b1-4)GlcNAc(b1-3)Gal(b1-4)GlcNAc(b1-3)Gal(b1-4)GlcNAc(b1-2)Man(a1-3)[Gal(b1-4)GlcNAc(b1-3)Gal(b1-4)GlcNAc(b1-3)Gal(b1-4)GlcNAc(b1-3)Gal(b1-4)GlcNAc(b1-3)Gal(b1-4)GlcNAc(b1-2)Man(a1-6)]Man(b1-4)GlcNAc(b1-4)[Fuc(a1-6)]GlcNAc. The method in brief:
as §1

Another test has as its target Gal3S(b1-3)GalNAc. Put shortly:
as §1

A further test addresses Gal6S(b1-4)GlcNAc6S. Put shortly:
as §1

The target in test [16] is GalNAc(b1-3)Gal(a1-4)Gal(b1-4)GlcNAc. Put shortly:
as §1

For a further test, the target named is GalNAc(b1-3)GlcNAc. The method in brief:
as §1

In a further test the target is GalNAc(b1-4)Gal(b1-4)Glc. Put shortly:
as §1

Test [17] has as its target GalNAc(b1-4)GlcNAc(b1-3)GalNAc(b1-4)GlcNAc. Put shortly: as §1
The next test deals with GalNAc3S(b1-4)GlcNAc. Put shortly:
as §1

The target in test [18] is GlcNAc(b1-2)Man(a1-3)[GlcNAc(b1-2)Man(a1-6)]Man(b1-4)GlcNAc(b1-4)[Fuc(a1-6)]GlcNAc. Put shortly:
as §1

In test [19] the target is GlcNAc(b1-2)Man(a1-3)[GlcNAc(b1-4)][GlcNAc(b1-2)Man(a1-6)]Man(b1-4)GlcNAc(b1-4)GlcNAc. Put shortly:
as §1

In test [20] the target is GlcNAc(b1-2)[GlcNAc(b1-6)]Man(a1-6)[GlcNAc(b1-4)][GlcNAc(b1-2)Man(a1-3)]Man(b1-4)GlcNAc(b1-4)GlcNAc. Put shortly:
as §1

For test [21], the target named is Neu5Ac(a2-6)Gal(b1-4)GlcNAc(b1-3)Gal(b1-4)GlcNAc(b1-3)Gal(b1-4)GlcNAc(b1-2)Man(a1-3)[Neu5Ac(a2-6)Gal(b1-4)GlcNAc(b1-3)Gal(b1-4)GlcNAc(b1-3)Gal(b1-4)GlcNAc(b1-2)Man(a1-6)]GalNAc. The method in brief:
as §1

For test [22], the target named is Neu5Ac(a2-8)Neu5Ac(a2-8)Neu5Ac(a2-8)Neu5Ac(a2-3)[GalNAc(b1-4)]Gal(b1-4)Glc. The method in brief: as §1
The target in test [23] is Neu5Ac(a2-8)Neu5Gc(a2-3)Gal(b1-4)GlcNAc. The method in brief:
as §1

The target of a further test is Neu5Ac(b2-6)GalNAc. Put shortly: as §1
Test [24] addresses Neu5Ac9Ac(a2-3)Gal(b1-3)GlcNAc. Put shortly: as §1
Test [25] has as its target Neu5Ac9Ac(a2-6)Gal(b1-4)GlcNAc. Put shortly: as §1
In test [26] the target is Neu5Gc(a2-3)Gal(b1-3)GlcNAc. Put shortly: as §1

Many of the other results were omitted from the sample, so the strongest signals are more common in it than they were.

B1: pTFF2 (Sus scrofa), P01359 (protein)
chain: KPAACRCSRQDPKNRVNCGFPGITSDQCFTSGCCFDSQVPGVPWCFKPLPAQESEECVMEVSARKNCGYPGISPEDCAARNCCFSDTIPEVPWCFFPMSVEACHY
In the case of B1, the “glycan array binding signal (z-score)” value in [1] is -0.047; in [2], 0.121; in test [3], 0.716; in [4] it was -0.991; with Fuc(a1-2)[Gal(a1-3)]Gal it was -0.204; in test [5], -0.303. For the same molecule, the “glycan array binding signal (z-score)” value in test [6] was 0.535; in test [7], -0.048; in test [8], -0.109; with Gal(a1-3)Gal, -0.276; in test [9], 0.196; in [10], 2.45. The “glycan array binding signal (z-score)” value with Gal(b1-2)Gal is -1.31; with Gal(b1-3)GalNAc(b1-3)Gal, 2.98; in test [11] it was 2.82; with Gal(b1-4)GlcNAc(b1-2)Man it was -2.22; in test [12], -0.702; in test [13] it was -0.47. Also, the “glycan array binding signal (z-score)” value in test [14] is 2.48; in [15], 2.62; with Gal3S(b1-3)GalNAc, 0.185; with Gal6S(b1-4)GlcNAc6S, 0.285; in [16], -0.4; in the test with GalNAc(b1-3)GlcNAc, 0.736. The “glycan array binding signal (z-score)” value with GalNAc(b1-4)Gal(b1-4)Glc is 4.38; in test [17], -0.11; in the test with GalNAc3S(b1-4)GlcNAc, 2.64; in test [18], -1.4; in test [19], 0.002; in test [20] it was 0.104.

B2: SBD-G4S3-Fc (protein)
chain: MASIPSSASVQLDSYNYDGSTFSGKIYVKNIAYSKKVTVVYADGSDNWNNNGNIIAASFSGPISGSNYEYWTFSASVKGIKEFYIKYEVSGKTYYDNNNSANYQVSTGGGGSGGGGSGGGGSEFVPRDCGCKPCICTVPEVSSVFIFPPKPKDVLTITLTPKVTCVVVDISKDDPEVQFSWFVDDVEVHTAQTQPREEQFNSTFRSVSELPIMHQDWLNGKEFKCRVNSAAFPAPIEKTISKTKGRPKAPQVYTIPPPKEQMAKDKVSLTCMITDFFPEDITVEWQWNGQPAENYKNTQPIMDTDGSYFVYSKLNVQKSNWEAGNTFTCSVLHEGLHNHHTEKSLSHSPGAA
Regarding B2, the “glycan array binding signal (z-score)” value in test [21] was 1.23; in test [22], -0.006; in [23], 7.21; in the test with Neu5Ac(b2-6)GalNAc, -0.513; in test [24], 0.058; in test [25] it was 0.039. In addition, the “glycan array binding signal (z-score)” value in test [26] is -0.167.
